Reference: PubChem BioAssay (EPA / NIEHS)
Values joined by “and” are separate entries in the source; they are usually repeats but may differ in a detail not shown here. Equal values may be shown once. A structure can be active in one record and inactive in another. Active and inactive are the calls of the source. The calls were made as follows: active = hit-call score of the fitted dose curve at least 0.9, where 1 is the maximum; inactive = score below 0.9.

Columns and labels:
[1] = read-out: Secreted IgG (sIgG), gene 3500; experiment: BSK_BT_sIgG: BioMAP Diversity Plus: BT Assay for Secreted IgG (sIgG) Biomarker Activity (AID 2284226); settings: primary human B cells with PBMC
Method in brief: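 Read-out: ELISA for secreted IgG after 24 h of chemical exposure in a B cell plus PBMC co-culture. Values reflect upward-direction fitting against DMSO negative controls.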

[2] = BSK_BT_Bcell_Proliferation: Viability Assessment in the BioMAP Diversity Plus: BT Assay for B cell Proliferation (AID 2284227); settings: primary human B cells with PBMC
Method in brief: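 Using a human primary B cell–PBMC co-culture, the assay measures total protein by sulforhodamine B absorbance as a gauge of proliferation after 72 h. Analysis followed the positive fitting direction with DMSO as baseline.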

[3] = read-out: Interleukin 6 (IL6), IL6 (gene 3569); experiment: BSK_BT_xIL6: BioMAP Diversity Plus: BT Assay for Interleukin 6 (IL6) Biomarker Activity (AID 2284228); settings: primary human B cells with PBMC
Method in brief: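 B cells and peripheral blood mononuclear cells (human primary co-culture) were dosed with chemical, and after 24 h IL-6 released into the medium was measured by Luminex xMAP. Responses were analysed as gain of signal over DMSO control.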

[4] = read-out: Interleukin 17A (IL17A), IL17A (gene 3605); experiment: BSK_BT_xIL17A: BioMAP Diversity Plus: BT Assay for Interleukin 17A (IL17A) Biomarker Activity (AID 2284229); settings: primary human B cells with PBMC
Method in brief: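 Secreted IL-17A was the measured endpoint, read by Luminex xMAP multiplex in supernatants of a human B cell/PBMC co-culture harvested 24 h after chemical dosing. Signal increase relative to DMSO defined activity.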

[5] = read-out: Tumor necrosis factor (Homo sapiens) (UniProt P01375); experiment: BSK_BT_xTNFa: BioMAP Diversity Plus: BT Assay for Tumor necrosis factor alpha (TNF-alpha) Biomarker Activity (AID 2284230); settings: primary human B cells with PBMC
Method in brief: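 Endpoint derived in the positive direction versus DMSO vehicle. Cells: B cells together with PBMC, exposed 24 h before TNF-alpha in the medium was read on the Luminex xMAP platform.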

[6] = read-out: Vascular cell adhesion molecule 1 (VCAM1), VCAM1 (gene 7412); experiment: BSK_MyoF_VCAM1: BioMAP Diversity Plus: MyoF Assay for Vascular cell adhesion molecule 1 (VCAM1) Biomarker Activity (AID 2284231); settings: primary human lung fibroblasts
Method in brief: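 ELISA read-out of VCAM-1 on human lung fibroblasts 24 h after chemical treatment, with positive-direction curve fitting relative to DMSO controls. Parallel cultures were stained with sulforhodamine B for total protein to flag overt cytotoxicity.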

Sequence of Tumor necrosis factor (Homo sapiens) (P01375 whole entry, looked up): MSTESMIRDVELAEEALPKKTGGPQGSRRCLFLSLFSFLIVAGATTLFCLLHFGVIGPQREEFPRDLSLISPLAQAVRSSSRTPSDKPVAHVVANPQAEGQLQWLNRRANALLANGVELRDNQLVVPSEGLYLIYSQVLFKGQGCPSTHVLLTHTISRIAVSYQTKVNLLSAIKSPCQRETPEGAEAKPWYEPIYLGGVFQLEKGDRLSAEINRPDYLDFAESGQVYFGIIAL

SMILES: C=CC(=O)OCCC(F)(F)C(F)(F)C(F)(F)C(F)(F)C(F)(F)C(F)(F)C(F)(F)C(F)(F)F
- outcome [1]: inactive
- outcome [2]: inactive
- outcome [3]: inactive
- outcome [4]: inactive
- outcome [5]: inactive
- outcome [6]: inactive

SMILES: Oc1cc2ccccc2cc1O
- outcome [1]: inactive
- outcome [2]: inactive
- outcome [3]: inactive
- outcome [4]: inactive
- outcome [5]: inactive
- outcome [6]: inactive

SMILES: C[C@]12CC[C@@H]3c4ccc(O)cc4CC[C@H]3[C@@H]1C[C@@H](O)[C@@H]2O
- outcome [1]: inactive
- outcome [2]: inactive
- outcome [3]: inactive
- outcome [4]: inactive
- outcome [5]: inactive
- outcome [6]: inactive

SMILES: OCCN1CN(CCO)CN(CCO)C1
- AC50 [1]: 29.2 µM (active)
- AC50 [2]: 38.2 µM (active)
- AC50 [3]: 33.6 µM (active)
- outcome [4]: inactive
- AC50 [5]: 34.1 µM (active)
- outcome [6]: inactive

SMILES: O=P(O)(O)CCC(F)(F)C(F)(F)C(F)(F)C(F)(F)C(F)(F)C(F)(F)C(F)(F)C(F)(F)F
- outcome [1]: inactive
- AC50 [2]: 30 µM (active) and 53.9 µM (active)
- outcome [3]: inactive
- outcome [4]: inactive
- AC50 [5]: 30 µM (active)
- outcome [5]: inactive
- outcome [6]: inactive

SMILES: Cc1ccc(N=Nc2c(O)ccc3ccccc23)c(C)c1
- AC50 [1]: 10 µM (active)
- outcome [2]: inactive
- outcome [3]: inactive
- outcome [4]: inactive
- outcome [5]: inactive
- outcome [6]: inactive

SMILES: O=C(O)CCC(F)(F)C(F)(F)C(F)(F)C(F)(F)C(F)(F)C(F)(F)F
- AC50 [1]: 14 µM (active) and 36.7 µM (active)
- outcome [1]: inactive
- outcome [2]: inactive
- outcome [3]: inactive
- outcome [4]: inactive
- AC50 [5]: 36.5 µM (active)
- outcome [5]: inactive
- outcome [6]: inactive

SMILES: CCCCC(CC)C(=O)OCCOCCOCCOCCOC(=O)C(CC)CCCC (stereo not given)
- AC50 [1]: 25.2 µM (active)
- AC50 [2]: 28.4 µM (active)
- AC50 [3]: 0.016 µM (active)
- outcome [4]: inactive
- AC50 [5]: 0.016 µM (active)
- outcome [6]: inactive

SMILES: Cc1cccc2c1ccc1ccccc12
- AC50 [1]: 26.6 µM (active)
- outcome [2]: inactive
- AC50 [3]: 0.157 µM (active)
- outcome [4]: inactive
- outcome [5]: inactive
- outcome [6]: inactive

SMILES: O=S(=O)(O)C(F)(F)C(F)(F)C(F)(F)C(F)(F)C(F)(F)C(F)(F)C(F)(F)C(F)(F)C(F)(F)C(F)(F)F
- outcome [1]: inactive
- outcome [2]: inactive
- outcome [3]: inactive
- outcome [4]: inactive
- outcome [5]: inactive
- outcome [6]: inactive

SMILES: OCC(F)(F)C(F)(F)C(F)(F)C(F)(F)C(F)(F)C(F)(F)C(F)(F)C(F)(F)C(F)(F)C(F)(F)C(F)(F)F
- outcome [1]: inactive
- AC50 [2]: 174 nM (active) and 835 nM (active)
- outcome [3]: inactive
- AC50 [4]: 0.0554 µM (active)
- outcome [4]: inactive
- outcome [5]: inactive
- outcome [6]: inactive

SMILES: CC(C)(C)c1ccc(O)c(O)c1
- AC50 [1]: 31.4 µM (active)
- AC50 [2]: 29.1 µM (active)
- AC50 [3]: 25.3 µM (active)
- AC50 [4]: 16.5 µM (active)
- AC50 [5]: 31.5 µM (active)
- AC50 [6]: 31.5 µM (active)

SMILES: CCCCCc1ccc(O)cc1
- AC50 [1]: 20 µM (active)
- outcome [2]: inactive
- outcome [3]: inactive
- outcome [4]: inactive
- outcome [5]: inactive
- AC50 [6]: 26.9 µM (active)

SMILES: COCN(COC)c1nc(N(COC)COC)nc(N(COC)COC)n1
- outcome [1]: inactive
- outcome [2]: inactive
- outcome [3]: inactive
- outcome [4]: inactive
- outcome [5]: inactive
- outcome [6]: inactive

SMILES: CN(C)c1ccc(C(=C2C=CC(=[N+](C)C)C=C2)c2ccccc2)cc1
- AC50 [1]: 0.227 µM (active)
- AC50 [2]: 0.248 µM (active)
- AC50 [3]: 1.13 µM (active)
- AC50 [4]: 0.28 µM (active)
- AC50 [5]: 0.805 µM (active)
- AC50 [6]: 0.0764 µM (active)

SMILES: O=C(NO)c1ccccc1
- outcome [1]: inactive
- outcome [2]: inactive
- AC50 [3]: 4.24 µM (active)
- AC50 [4]: 8.55 µM (active)
- AC50 [5]: 19.2 µM (active)
- outcome [6]: inactive

SMILES: CN(Cc1cnc2nc(N)nc(N)c2n1)c1ccc(C(=O)N[C@@H](CCC(=O)O)C(=O)O)cc1
- AC50 [1]: 662 nM (active) and 100 nM (active)
- AC50 [2]: 855 nM (active) and 43.4 nM (active)
- outcome [3]: inactive
- outcome [4]: inactive
- outcome [5]: inactive
- outcome [6]: inactive

SMILES: NC(=NCCCCCCN=C(N)/N=C(\N)Nc1ccc(Cl)cc1)/N=C(\N)Nc1ccc(Cl)cc1
- AC50 [1]: 2.87 µM (active)
- AC50 [2]: 9.19 µM (active)
- AC50 [3]: 8.83 µM (active)
- AC50 [4]: 4.09 µM (active)
- AC50 [5]: 8.79 µM (active)
- AC50 [6]: 4.99 µM (active)

SMILES: O=C(O)CCC(F)(F)C(F)(F)C(F)(F)C(F)(F)C(F)(F)F
- AC50 [1]: 30 µM (active)
- outcome [1]: inactive
- AC50 [2]: 6.31 µM (active)
- outcome [2]: inactive
- outcome [3]: inactive
- outcome [4]: inactive
- outcome [5]: inactive
- outcome [6]: inactive
